Experimental data published in PubChem BioAssay.
Values without a mark were called inactive. The source made the active and inactive calls.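 The calls were made as follows, unless noted: active = at least 20% inhibition of 6-phosphogluconate dehydrogenase activity; inactive = the rest.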

Columns and labels:
[1] = biological target: 6-phosphogluconate dehydrogenase, decarboxylating (Homo sapiens) (UniProt P52209); test: 6PGD enzyme inhibitors, primary screen, biochemical, human, recombinant enzyme, NADPH absorbance (AID 1159550); details: recombinant 6PGD, NADPH absorbance 341 nm; at 10 µM; hits give high values
6-phosphogluconate dehydrogenase, decarboxylating (Homo sapiens), sequence (P52209 whole entry, looked up, the tested form may be a part): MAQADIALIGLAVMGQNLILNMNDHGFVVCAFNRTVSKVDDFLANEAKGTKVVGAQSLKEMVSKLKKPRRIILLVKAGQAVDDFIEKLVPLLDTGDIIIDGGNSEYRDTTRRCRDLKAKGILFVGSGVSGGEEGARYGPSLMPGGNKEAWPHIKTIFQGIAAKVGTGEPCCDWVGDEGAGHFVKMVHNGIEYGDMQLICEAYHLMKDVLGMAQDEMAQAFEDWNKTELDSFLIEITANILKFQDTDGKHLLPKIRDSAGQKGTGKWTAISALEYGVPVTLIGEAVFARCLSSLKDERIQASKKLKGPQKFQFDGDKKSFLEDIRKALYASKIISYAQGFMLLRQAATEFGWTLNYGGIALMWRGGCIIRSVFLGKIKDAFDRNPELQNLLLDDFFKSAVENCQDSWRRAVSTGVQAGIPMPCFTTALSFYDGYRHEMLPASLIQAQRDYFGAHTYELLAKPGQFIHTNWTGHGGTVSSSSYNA

[2] = biological target: Mitogen-activated protein kinase 7 (Homo sapiens) (UniProt Q13164); test: ERK5 transactivation activators in reporter cells, primary screen, cell-based, HTS (AID 1508626;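 active = luciferase signal above three times the same-plate solvent-only control wells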;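 also: luciferase driven by Gal4-ERK5 fusion binding five Gal4 sites before minimal TATA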); details: HeLa Gal4-ERK5 transactivation, 18 h, at 5 µM, hits give high values
Mitogen-activated protein kinase 7 (Homo sapiens), sequence (Q13164 whole entry, looked up, the tested form may be a part): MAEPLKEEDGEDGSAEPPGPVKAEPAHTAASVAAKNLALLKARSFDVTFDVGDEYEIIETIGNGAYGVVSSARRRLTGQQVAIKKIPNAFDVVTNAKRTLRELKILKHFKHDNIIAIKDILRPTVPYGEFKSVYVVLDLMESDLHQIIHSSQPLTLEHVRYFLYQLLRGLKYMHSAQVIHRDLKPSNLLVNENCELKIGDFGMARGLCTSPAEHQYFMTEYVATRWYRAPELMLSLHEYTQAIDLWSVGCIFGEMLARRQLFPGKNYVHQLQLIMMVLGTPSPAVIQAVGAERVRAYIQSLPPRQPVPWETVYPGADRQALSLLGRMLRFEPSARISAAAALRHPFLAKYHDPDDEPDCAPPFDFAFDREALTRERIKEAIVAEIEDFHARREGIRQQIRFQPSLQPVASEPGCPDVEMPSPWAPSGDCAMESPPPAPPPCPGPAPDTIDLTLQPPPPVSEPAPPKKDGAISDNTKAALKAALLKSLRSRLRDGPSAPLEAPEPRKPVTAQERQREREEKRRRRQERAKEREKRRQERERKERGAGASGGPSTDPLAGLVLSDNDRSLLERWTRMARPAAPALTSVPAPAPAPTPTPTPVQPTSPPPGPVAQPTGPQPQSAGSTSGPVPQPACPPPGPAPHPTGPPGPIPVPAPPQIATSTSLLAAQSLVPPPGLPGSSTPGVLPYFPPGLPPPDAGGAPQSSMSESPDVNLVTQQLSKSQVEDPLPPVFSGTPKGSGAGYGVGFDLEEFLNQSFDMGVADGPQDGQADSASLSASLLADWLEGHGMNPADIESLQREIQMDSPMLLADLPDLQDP

Row | SMILES | inhibition [1] | luciferase signal [2]
1 | Cc1cc(O)c2c(c1O)C(=O)c1c(O)cc(C)c(O)c1C2=O | 2.78% | 48 AU
2 | C[C@@H]([C@H]1OC(C)(C)[C@@H](O)[C@H]1O)[C@@H]1CC[C@]2(C)C3=CC[C@H]4C(C)(C)C(=O)CC[C@]4(C)[C@H]3CC[C@@]12C | 4.2% | 44 AU
3 | C=C1[C@@H]([C@@]2(C)C=CC(=O)C(C)(C)[C@@H]2CC(=O)OC)CC[C@@]2(C)C(c3ccoc3)OC(=O)[C@H]3O[C@]132 (stereo partly drawn) | 0.696% | 20 AU
4 | CC(=O)O[C@H]1CC[C@@]2(C)C(=CC(=O)[C@H]3[C@@H]4CC[C@H]([C@H](C)CCCC(C)C)[C@@]4(C)CC[C@@H]32)C1 | -8.76% | 76 AU
5 | CC(C)c1c(O)ccc2c1CC[C@H]1C(C)(C)CCC[C@]21C | -7.32% | 20 AU
6 | C[C@@H]1CC[C@H]2[C@](C)(CO)[C@@H](O)CC[C@]2(C)[C@@]12CC[C@@](CO)(CCO)O2 | -5.82% | 48 AU
7 | C[C@@H]1O[C@@H](O[C@H]2[C@H](O[C@H]3CC[C@@]4(C)[C@@H](CC[C@]5(C)[C@@H]4CC=C4[C@@H]6CC(C)(C)CC[C@]6(C(=O)O)CC[C@]45C)[C@]3(C)CO)OC[C@H](O)[C@@H]2O)[C@H](O)[C@H](O)[C@H]1O | 10.9% | 40 AU
8 | O=c1cccc2cc(O)c(O)c(O)c2c1O | 16.8% | 60 AU
9 | CCC(=O)OC1[C@@H]2CC3=C4CC(=O)O[C@@H](c5ccoc5)[C@]4(C)CCC3[C@@](C)(C2=O)[C@@H](CC(=O)OC)C1(C)C (stereo partly drawn) | -1.17% | 20 AU
10 | COC(=O)/C(=C1/OC(=O)C(c2ccccc2)=C1O)c1ccccc1 | 11.9% | 68 AU
11 | O=C(/C=C(\O)c1ccccc1)c1ccccc1O | -0.592% | 16 AU
12 | COc1cc(O)c2c(=O)cc(-c3ccc(OC)c(-c4c(O)cc(O)c5c(=O)cc(-c6ccc(O)cc6)oc45)c3)oc2c1 | -1.48% | 24 AU
13 | CC(=O)OC(C)(C)[C@@H]1Cc2cc3ccc(=O)oc3cc2O1 | 2.42% | 40 AU
14 | CC1C2[C@]3(CC[C@H]1C)CCC1(C)[C@@]2(C=CC2[C@@]4(C)CC[C@H](O)C(C)(C)C4CC[C@]21C)OC3=O (stereo partly drawn) | 5.53% | 56 AU
15 | COc1cccc(/C=C/C(=O)O)c1C(C)C | 0.939% | 24 AU
16 | O=C(Cc1cccs1)N[C@@H]1C(=O)N2C(C(=O)[O-])=C(C[n+]3ccccc3)CS[C@H]12 | 0.514% | 112 AU
17 | CC(=O)OC1CCC2(O)CC1(C)CCC1C2CC1(C)C (stereo not drawn) | 15.6% | 36 AU
18 | COc1ccc(-c2oc3cc(O[C@@H]4O[C@H](CO)[C@@H](O)[C@H](O)[C@H]4O)c(OC)c(O)c3c(=O)c2OC)cc1O | -33.5% | 172 AU
19 | O=C(Cc1ccccc1)NO | -18.4% | 68 AU
20 | CC1(O)CC2C(CC1O)C2(C)C (stereo not drawn) | 13.8% | 60 AU
21 | COc1cc2c3cc1Oc1c(OC)c(OC)cc4c1[C@@H](Cc1ccc(O)c(c1)Oc1ccc(cc1)C[C@@H]3N(C)CC2)N(C)CC4 | 14.7% | 64 AU
22 | CC(=O)CC(=O)CCC(=O)O | 9.16% | 80 AU

Row | SMILES | inhibition [1] | luciferase signal [2]
23 | C[C@H]1[C@H](C)CC[C@]2(C(=O)O)CC[C@]3(C)C(=CC[C@@H]4[C@@]5(C)C[C@@H](O)[C@H](O)[C@@](C)(CO)[C@@H]5[C@H](O)C[C@]43C)[C@H]12 | 2.44% | 48 AU
24 | CCOC(=O)c1c(C)cc(OC)cc1O | 13.5% | 84 AU
25 | COc1cc(C)c(C(=O)O)c(O)c1 | -0.391% | 80 AU
26 | COC(=O)C[C@H]1C(C)(C)[C@@H](O)[C@@H]2CC3=C4C=C(OC)O[C@@H](c5ccoc5)[C@]4(C)CCC3[C@@]1(C)C2=O (stereo partly drawn) | 1.56% | 28 AU
27 | COC(=O)C(O)c1ccccc1 (stereo not drawn) | 1.31% | 28 AU
28 | COC(=O)[C@@H]1OC(=O)C2OC23[C@@]1(C)CCC1[C@]2(C)C(C[C@H](O)[C@]13C)C(C)(C)[C@H](OC(C)=O)C[C@@H]2OC(C)=O (stereo partly drawn) | -8.14% | 24 AU
29 | CC(=O)O[C@@H]1c2c(ccc3ccc(=O)oc23)OC(C)(C)[C@@H]1OC(=O)CC(C)C | -10.5% | 188 AU
30 | O=c1oc2ccccc2cc1O | 15.9% | 36 AU
31 | CC1/C(=N/O)C[C@@H]2C[C@H]1C2(C)C (stereo partly drawn) | -7.59% | 52 AU
32 | CC(C)=CCc1c(O)cc2occ(-c3ccc4c(c3)OCO4)c(=O)c2c1O | -0.247% | 104 AU
33 | COc1ccc(-c2cc(=O)c3c(O)c(OC)c(O[C@@H]4O[C@H](CO[C@@H]5O[C@@H](C)[C@H](O)[C@@H](O)[C@H]5O)[C@@H](O)[C@H](O)[C@H]4O)cc3o2)cc1 | -2.78% | 76 AU
34 | COc1ccc2ccc(=O)oc2c1 | 6.96% | 44 AU
35 | C[C@H]1[C@H](C)CC[C@]2(CO)CC[C@]3(C)C(=CC[C@@H]4[C@@]5(C)CC[C@H](O)C(C)(C)[C@@H]5CC[C@]43C)[C@H]12 | -50.4% | 52 AU
36 | COc1ccc(C2CC(=O)c3ccc(OC)cc3O2)cc1 (stereo not drawn) | 21.7% (active) | 84 AU
37 | COC(=O)C1=CO[C@@H](O[C@@H]2O[C@H](CO)[C@@H](O)[C@H](O)[C@H]2O)[C@@H]2[C@@H](C)[C@@H](O)C[C@H]12 | 6.61% | 20 AU
38 | CC1(C)C(=O)C=C[C@@]2(C)C1C=C[C@]1(C)C2CC[C@@]2(C)[C@H](c3ccoc3)OC(=O)C3OC321 (stereo partly drawn) | -14.8% | 40 AU
39 | COC(=O)[C@@H]1OC(=O)[C@H]2O[C@@]23[C@@]1(C)CCC1[C@@]2(C)CCC(=O)C(C)(C)C2C[C@@H](OC(C)=O)[C@]13C (stereo partly drawn) | 7.3% | 40 AU
40 | N[C@@H](CCC(=O)N[C@@H](CSC(CC(=O)O)C(=O)O)C(=O)NCC(=O)O)C(=O)O (stereo partly drawn) | 6.35% | 68 AU
41 | COC(=O)CC[C@@H](C)[C@H]1CC[C@H]2[C@@H]3[C@H](O)C[C@@H]4C[C@H](O)CC[C@]4(C)[C@H]3C[C@H](O)[C@]12C | -4.15% | 252 AU (active)
42 | COc1c(-c2ccccc2)oc2c(ccc3occc32)c1=O | -3.15% | 36 AU
43 | O=C(O)C1CC([C@@H]2CCCCN2)CN2CCCCC12 (stereo partly drawn) | 18.1% | 220 AU (active)
44 | COc1ccc2c(c1)OC/C(=C/c1ccc(OC)c(OC)c1)C2=O | -0.769% | 36 AU
